Assay results from publication PMC4552634, “A New Set of Chemical Starting Points with Plasmodium falciparum Transmission-Blocking Potential for Antimalarial Drug Discovery” (PLoS ONE, 2015).
Among all 13,000 compounds or so, about 3,200 (25%) showed an effect of 50% or more. The list shows a part of the results.

These compounds were tested on P. falciparum stage V gametocytes. Settings: 48 h, 5 µM; inhibitor.
Design: BacTiter-Glo ATP luminescence viability of purified stage V gametocytes in 384-well plates, per cent inhibition versus DMSO

| Compound | % Inhibition |
| --- | --- |
| Cc1csc2nc(-c3ccccn3)nc(Nc3ccncn3)c12 [TCMDC-138927] | 119.9% |
| Cc1c(CNCCCNc2cc(=O)c3ccccc3[nH]2)sc(-c2ccco2)c1Br [TCMDC-141065] | -27.75% |
| OCCc1ccc(Nc2nccc(-c3nnc4ccccn34)n2)cc1 [TCMDC-138924] | -13.1% |
| CC(C)=CC1C(C(=O)n2c(N)nc3ccccc32)C1(C)C (stereo not shown) [TCMDC-131688] | 3.871% |
| N=C(N)Nc1nc(-c2ccc(NC(=O)Nc3cccc(-c4csc(NC(=N)N)n4)c3)cc2)cs1 [TCMDC-139559] | 111.8% |
| COc1cc(-c2[nH]c(-c3ccc(OCCN(C)C)cc3)cc2-c2ccncc2)ccc1Cl [TCMDC-141225] | -13.45% |
| CNC(=O)c1cnc(Nc2ccc(OCC(O)CN(C)C)cc2)nc1Nc1cccc(OC)c1 (stereo not shown) [TCMDC-141387] | 95.62% |
| CC1(C)N=C(N)N=C(N)N1OCc1cc(Cl)cc2c1OCOC2 [TCMDC-131577] | 12.67% |
| COc1ccc(-n2ccnc2SCC(=O)Nc2cccc(C(F)(F)F)c2)c(OC)c1 [TCMDC-123545] | -5.921% |
| OCCN1CCN(Cc2ccc(-c3cccc(-c4nc5ccc(F)cc5[nH]4)c3)cc2)CC1 [TCMDC-133032] | -6.536% |
| CC(=O)Nc1ccc(C(=O)Nc2ccc(-c3cccc(-c4nc5ccc(C(F)(F)F)cc5[nH]4)c3)cc2)cn1 [TCMDC-136829] | 5.637% |
| O=C(CCc1c[nH]cn1)Nc1cccc(-c2ccc(-c3nc4ccccc4[nH]3)s2)c1 [TCMDC-132152] | -14.42% |
| Cc1ccnc(-n2c(C)cc(C=C3SC(=Nc4ccccc4)N(Cc4ccco4)C3=O)c2C)c1 [TCMDC-125659] | -67.39% |
| COc1cc(OC)cc(C(=O)Nc2nc(-c3ccccn3)cs2)c1 [TCMDC-125345] | 25.53% |
| O=C(/C=C/c1ccc(Cl)c(Cl)c1)N1CCC(CN2CCC(c3c(Br)[nH]c4ccccc34)CC2)CC1 [TCMDC-140652] | -44.15% |
| COc1ccc2ncc(F)c(CCN3CC(O)C(CNCc4ccc5ccccc5c4)C3)c2n1 (stereo not shown) [TCMDC-136528] | 43.95% |
| Cc1ccc(-c2ccc(Cl)cc2Oc2cnc(N)nc2N)o1 [TCMDC-132599] | 4.58% |
| O=C(Nc1ccc(F)c(F)c1)c1ccc(CN2CCCN(Cc3cccc(F)c3)CC2)cc1 [TCMDC-136389] | 9.307% |
| Cn1nccc1C(=O)NCCNCc1cccc(-c2ccc(-c3nc4ccccc4[nH]3)s2)c1.O=C(O)C(F)(F)F [TCMDC-133003] | -10.06% |
| NS(=O)(=O)c1cccc(-c2ccc3nccc(-c4cccc(S(N)(=O)=O)c4)c3c2)c1 [TCMDC-138902] | 75.33% |
| CN(C)CCN(Cc1ccccc1-c1ccc(CNCCc2ccccc2)cc1)C(=O)c1ccccc1 [TCMDC-140532] | 112.9% |
| CC(=O)Nc1cccc(C(=O)Nc2cccc(-c3cccc(-c4nc5ccc(F)cc5[nH]4)c3)c2)c1 [TCMDC-132137] | 91.99% |
| COc1ccc2nccc([C@@H](O)CN3CCC(NCc4ccc5nc[nH]c(=O)c5c4)CC3)c2c1 [TCMDC-140981] | 0.6377% |

| Compound | % Inhibition |
| --- | --- |
| O=C(C=Cc1ccc(Cl)c(Cl)c1)NCCCCCN1CCC(CCNC(=O)c2sc3ccccc3c2Cl)CC1 [TCMDC-139567] | 38.26% |
| CCOC(=O)C(NC(=O)Cc1ccccc1)C(C)C (stereo not shown) [TCMDC-131334] | -5.463% |
| Oc1ccc(CCNc2nc(NCCCOc3cccc(CN4CCCCC4)c3Cl)nc(N3CCNCC3)n2)cc1 [TCMDC-134045] | -20.8% |
| COc1cccc(Nc2nc(Nc3cccc(C#N)c3)cc(C(F)(F)F)n2)c1 [TCMDC-133462] | -24.01% |
| FC(F)(F)c1ccc(N2CCCN(Cc3cccc(-c4ccccc4CNCc4ccc5c(c4)OCO5)c3)CC2)nc1 [TCMDC-140216] | -3.324% |
| COC(=O)c1sc2ccccc2c1NC(=O)c1ccc(C)c(C)c1 [TCMDC-125650] | 21.99% |
| N#Cc1ccc2c(c1)CCN(CCC1CCC(NC(=O)c3cccc(-c4ccc(F)cc4)c3)CC1)CC2 (stereo not shown) [TCMDC-139679] | -51.12% |
| CCN(CCCN1CCCCC1)c1cc(C)nc(Nc2ccc(OC)cc2)n1 [TCMDC-132430] | -5.018% |
| CCCN(CCC)C(=O)c1cc(C(=O)N[C@@H](Cc2ccccc2)[C@H](O)CNC(C)(C)c2cccc(C(F)(F)F)c2)cc(N2CCCCS2(=O)=O)c1 [TCMDC-134675] | 20.25% |
| N=C(N)NN=CC(=O)Nc1ccc(Cl)cc1 [TCMDC-137472] | 9.695% |
| CCc1ccc(CN2CCC(C(=O)Nc3ccc(-c4nc5ccccc5[nH]4)cc3)CC2)o1 [TCMDC-124686] | -27.59% |
| CN(Cc1cccc(F)c1)C1CCCN(c2cc(NC(=O)c3ccccc3)ccn2)C1 (stereo not shown) [TCMDC-135013] | 1.109% |
| COc1cccc(C(=O)C2CC2CN2CC=C(c3c(C)[nH]c4ccccc34)CC2)c1 (stereo not shown) [TCMDC-136874] | 78.13% |
| Fc1ccc2[nH]c(-c3ccc(-c4ccc(CN5CCC(CCN6CCCCC6)CC5)cc4)cc3)nc2c1 [TCMDC-133924] | 105.4% |
| Fc1c(CNCC2CCN(CC3CCCCC3)CC2)cccc1C(F)(F)F [TCMDC-141348] | 4.763% |
| CC(=O)Nc1ccc(OCCN(Cc2ccccc2OC(F)(F)F)c2ccc(C(F)(F)F)c(C#N)c2)c(Cl)c1 [TCMDC-132792] | 45.86% |
| O=C(/C=C/c1ccc(Cl)c(Cl)c1)NCCCCCCN1CCCN(C(=O)Nc2cccc(Cl)c2)CC1 [TCMDC-135939] | -30.78% |
| O=C(NC1CCN(CC2(c3ccccc3)CCCC2)CC1)c1[nH]ncc1Cl [TCMDC-124836] | 56.38% |
| CCCCCCC(C)c1cc(O)c2c(c1)OC(C)(C)C=C2c1ccncc1 (stereo not shown) [TCMDC-131636] | -3.085% |
| CN(C)CCNC(=O)NC1CN(c2ncnc3cc(-c4ccccc4)sc23)C1 [TCMDC-134388] | -2.865% |
| NS(=O)(=O)c1ccc(CNc2ccc3ncc(-c4ccc(Cl)cc4)n3n2)cc1 [TCMDC-136686] | 45.42% |
| Cc1cc(N)nc2ccc(-c3cccc(CN)c3)cc12 [TCMDC-137784] | 92.85% |
| N#Cc1ccc(CNCCCCCCCNCc2ccc(-c3ccccc3)cc2)cc1 [TCMDC-140407] | 71.46% |
